PubChem BioAssay (NCATS)
Results filed as inconclusive are left out. Entries that show only a call come without a potency. Values without a mark were called inactive. Active and inactive are the calls of the source. The call rests on the fitted dose curve; in most records, active means well fitted cell-killing curve with a large enough effect; inconclusive means small, poorly fitted or top-dose-only effect, or effect the other way; inactive means no such curve, though single readings can be large or run the other way.

Columns and labels:
[1] = Viability qHTS for spleen associated tyrosine kinase inhibitor (SYKi) naive MV4-11 cells (AID 1963823); further: nearly all actives have a fitted effect of over 40% in size
Method in brief: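 SYKi-naive MV4-11 AML cells, 500 per well, were exposed to library compounds for 72 hr at 37 C, 5% CO2. Viability was then read by CellTiter-Glo luminescence after 10 min at room temperature.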

[2] = Viability qHTS for spleen associated tyrosine kinase inhibitor (SYKi) drug resistant MV4-11 cells (AID 1963824); further: nearly all actives have a fitted effect of over 35% in size
Method in brief: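 SYK inhibitor-resistant MV4-11 AML cells, 500 per well, added to predispensed compounds and incubated 72 hr at 37 C, 5% CO2. Viability measured by CellTiter-Glo luminescence after 10 min at room temperature.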
Potency means the concentration at half of the fitted maximal effect.

Compound | Potency [1] | Potency [2] | viability (% of control) [1] | viability, % of control [2]
O=C(/C=C/c1ccc(O)cc1)OCC1OC(O)C(OC2OC(CO)C(O)C(O)C2O)C(O)C1O (stereo not drawn) | inactive | inactive | – | –
C=C(C(=O)OC)C1C(O)CC2(C)C(=O)CCC(O)(CO)C2C1O (stereo not drawn) | inactive | inactive | – | –
CC1(C)CC2C(C1)C(C)(O)C13CC1(COC3=O)C2O (stereo not drawn) | inactive | inactive | – | –
CC1=CC(=O)C2(OC3OC(C)C(O)C(OC(=O)/C=C/c4ccccc4)C3O)C=COC(OC3OC(CO)C(O)C(O)C3O)C12 (stereo not drawn) | inactive | inactive | – | –
CC1(C)C2CCC1(C)C(OC(=O)C(O)(CC(=O)O)CC(=O)O)C2 (stereo not drawn) | inactive | inactive | – | –
OC1C=C2C3CN(Cc4cc5c(cc43)OCO5)C2CC1O (stereo not drawn) | 5.17 µM (active) | 5.17 µM (active) | – | –
C=C1[C@@H](OC(C)=O)CC[C@@]2(C)[C@@H](OC(C)=O)[C@H](OC(C)=O)C3=C(C)C[C@H](OC(=O)C(C)CC)[C@@H]([C@@H](OC(C)=O)[C@H]12)C3(C)C (stereo partly drawn) | 1.53 µM (active) | 1.22 µM (active) | – | –
Oc1ccc(Nc2nc(-c3ccc(Cl)cc3)cs2)cc1 | 5.8 µM (active) | 2.06 µM (active) | – | –
O=C(/C=C\c1ccc(O)cc1)N[C@@H](Cc1ccc(O)cc1)C(=O)O | inactive | inactive | – | –
CC1(C)CC[C@]2(C(=O)O)CC[C@]3(C)C(=CCC4[C@@]5(C)CC[C@H](O[C@@H]6O[C@H](C(=O)O)[C@@H](O)[C@H](O[C@@H]7O[C@H](CO)[C@H](O)[C@H](O)[C@H]7O)[C@H]6O[C@@H]6O[C@H](CO)[C@@H](O)[C@H](O)[C@H]6O)C(C)(C)C5CC[C@]43C)[C@@H]2C1 (stereo partly drawn) | – | – | 77.5% [at 4.97 µM] | 75.1% [at 4.97 µM]
CCC1=C(C)C(=O)C(C)CC12C(=O)CCC2C(=O)O (stereo not drawn) | inactive | inactive | – | –
COC(=O)C1=CO[C@@H](O[C@@H]2O[C@H](CO[C@@H]3O[C@H](COC(=O)/C=C/c4cc(OC)c(O)c(OC)c4)[C@@H](O)[C@H](O)[C@H]3O)[C@@H](O)[C@H](O)[C@H]2O)[C@@H]2C(CO)=CC[C@H]12 | inactive | inactive | – | –
C#Cc1cnc2[nH]c(=O)n(C(CC)CC)c2n1 | inactive | inactive | – | –
COc1cc(/C=C/C(=O)OC[C@H]2O[C@@H](OC3CC(C)=C(C(=O)O)C(C)(C)C3)[C@H](O)[C@@H](O)[C@@H]2O)cc(OC)c1O (stereo partly drawn) | inactive | inactive | – | –
Oc1cc(CNC(=S)/C=C/c2cc(O)c(O)c(Br)c2)cc(O)c1O | 1.84 µM (active) | 1.84 µM (active) | – | –
CC1(C)C[C@H]2C=C(C=O)[C@]3(C(=O)O)C[C@]3(C)[C@H]2C1 | inactive | inactive | – | –
CC12CC34C=CC(=O)C(C)(CCC(=O)O)C3C(CC1C4)O2 (stereo not drawn) | inactive | inactive | – | –
COc1cc2ncc(-c3ccccc3)nc2cc1OC | 3.66 µM (active) | 4.61 µM (active) | – | –
CCN(CC)C(=O)c1ccc(Nc2nc(OCC3CCCCC3)c3[nH]cnc3n2)cc1 | 1.03 µM (active) | 1.46 µM (active) | – | –
CCOC(=O)C1=CCCCC1S(=O)(=O)Nc1ccc(F)cc1Cl (stereo not drawn) | 20.9 µM (active) | 16.6 µM (active) | – | –
CC(=O)N1CCc2ccc(O)c(OC3OC(COC4OCC(O)(CO)C4O)C(O)C(O)C3O)c2C1Cc1ccc(O)cc1 (stereo not drawn) | inactive | inactive | – | –
C/C=C/C=C/C(CC(=O)O)Nc1ccc(C=O)cc1 (stereo not drawn) | inactive | inactive | – | –
N#Cc1cc(-c2n[nH]c(-c3ccncc3)n2)ccn1 | inactive | inactive | – | –
CC(=O)O[C@H]1C[C@@]2(C)[C@@H](C[C@@H](O)[C@H]3[C@@]4(C)CC[C@@H](O)[C@@H](C)[C@@H]4CC[C@@]32C)/C1=C(\CCC=C(C)C)C(=O)O | inactive | inactive | – | –
CC(C)[C@H]1CC[C@@]2(O)COC(=O)[C@H]2[C@@H]1/C=C(\CO)C(=O)O | inactive | inactive | – | –
CC(C)[C@@H](c1ccc(C(F)(F)F)cc1CN(Cc1cc(C(F)(F)F)cc(C(F)(F)F)c1)c1nnn(C)n1)N1CCC(C(=O)O)CC1 | 16.4 µM (active) | 20.6 µM (active) | – | –
COc1cc(C2Oc3c(O)cc(CCCO)cc3C2CO)ccc1O[C@H]1O[C@H](C)[C@@H](O)[C@H](O)[C@@H]1O (stereo partly drawn) | inactive | inactive | – | –
C=CCc1ccc(O[C@@H]2O[C@H](CO[C@@H]3O[C@@H](C)[C@H](O)[C@@H](O)[C@H]3O)[C@@H](O)[C@H](O)[C@H]2O)cc1 | inactive | inactive | – | –
CC1=CC(=O)CC2C1(O)CCC(C)C21CC(c2ccoc2)OC1=O (stereo not drawn) | inactive | inactive | – | –
